HT1080NT lethal: kills 2HG-producing HT-1080-NT fibrosarcoma cells; Potency, µM (doses to about 46.1 µM), for inactives: top-dose activity, negative = less viability, actives largely listed as cytotoxic; 360,000 compounds, 1.6% hits; HT-1080-NT fibrosarcoma viability, CellTiter-Glo ATP luminescence, 48 h;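 also: NT is the 2HG producing partner of a matched IDH1 knockdown line; 0% = DMSO-treated cells and -100% = media-only wells without cells; nearly all actives have a fitted effect of over 55% in size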
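750 cells/well, RPMI + 5% FBS; 2 h settle, compound pin-transfer, 48 h at 37 degrees C. CellTiter-Glo 10 min RT, luminescence. Normalized to DMSO and media-only wells.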
TDP1 cell noCPT: qHTS for Inhibitors of human tyrosyl-DNA phosphodiesterase 1 (TDP1): qHTS in cells in absence of CPT | Potency, µM (highest dose often 46.2 µM), without a hit: at the highest dose activity change, negative = growth inhibition, hits mostly inhibitors | 420,000 compounds, 15% hits | DT40 Tdp1-/- hTDP1 cells, no CPT, ATP luminescence, 48 h | AID 686978, 2013; also: % is scaled to controls: 0 for no effect and ±100 for the full control effect; nearly all actives have a fitted effect of over 55% in size
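Camptothecin absent (DMSO only). Human TDP1-complemented DT40 knockout cells, 400 cells/well, 37 °C for minimum 48 hr; ATP measured via CellTiter-Glo, 30 min dark incubation, luminescence.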
HT1080 IDH1KD tx: kills HT-1080 cells with IDH1 knockdown. HT-1080 IDH1 knockdown viability, ATP luminescence, 48 h. Potency, µM (top dose mostly 46.1 µM), for the others: top-dose activity, negative = toxicity, most hits filed as cytotoxic. 360,000 compounds, 2% hits;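 also: 0% = DMSO wells and -100% = cell-free medium wells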
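Knockdown cells (IDH1KD HT-1080) received compounds 2 h after plating at 750 cells/well and were kept 48 h at 37 °C in 5% FBS RPMI. A CellTiter-Glo luminescence read gave % activity for curve fitting.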
HepG2 tox: kills HepG2 cells in TGF-b inhibitor counter-screen. HepG2 CAGA-GFP viability, ATP luminescence, 18 h. Potency, µM (series often up to 46.1 µM), for the others: top-dose activity change, negative = cytotoxicity, actives largely listed as cytotoxic. 410,000 compounds, 0.76% hits. AID 588856
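CellTiter-Glo luminescence gave cytotoxicity after 18 hours at 37 degrees C. The cells were HepG2 CAGA-GFP in 1% FBS DMEM, stimulated with 500 pg/mL TGF-beta after compound addition. %Activity was normalised to no-cell wells (complete cell-killing) and DMSO (no toxicity), and curves were fitted and classified.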
TDP1 cell CPT: DT40-hTDP1 cell growth loss with CPT. Potency, µM (doses to about 46.2 µM), inactives show at the highest dose activity change, negative = growth inhibition, most hits filed as inhibitors. chicken DT40 Tdp1-/-;hTDP1 cells + 20 nM CPT, ATP luminescence, 48 h. AID 686979. 420,000 compounds, 12% hits; also: % is scaled to controls: 0 for no effect and ±100 for the full control effect; nearly all actives have a fitted effect of over 55% in size
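Chicken DT40 Tdp1-/- cells stably complemented with human TDP1 were seeded at 400 cells/well in medium containing 20 nM camptothecin, exposed to pin-transferred compounds, and grown at 37 °C for at least 48 hr. Viability was read as ATP luminescence.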
TGFb inhibitor: inhibitors of TGF-b signaling; HepG2 CAGA-GFP TGF-b/SMAD3 reporter, GFP fluorescence, 18 h; TGF-beta stimulated, 500 pg/mL final; Potency, µM (doses to about 46.1 µM), without a hit: at the top dose activity, negative = inhibition, hits mostly inhibitors; 410,000 compounds, 1.2% hits; also: % is scaled to controls: 0 for no effect and ±100 for the full control effect; nearly all actives have a fitted effect of over 65% in size
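Inhibition of TGF-beta-driven CAGA-GFP reporter expression in HEPG2 cells is measured by cellular GFP fluorescence after 18 h stimulation with 500 pg/mL recombinant TGF-beta in 1% FBS medium at 37 degrees C.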
* marks the source's active call; other numbers are inactive results; [ ] = remark or other dose. Most compounds without a hit are left out; they make up all but 17% or so of the library. Calls follow the shape of the dose curve; as a rule, active = well fitted curve in the direction sought with a large enough effect; inconclusive = small, poorly fitted or top-dose-only effect, or another doubt; inactive = no such curve, though single readings can be large; an effect the other way counts as inactive or inconclusive. Potency is read from the fitted curve at half-maximal effect.

How did COc1ccc(N2CCN(C(=O)CCCC(=O)c3ccccc3)CC2)cc1 do in these assays?
HT1080NT lethal: 3%; TDP1 cell noCPT: inconclusive; HT1080 IDH1KD tx: 7%; HepG2 tox: -28%; TDP1 cell CPT: 21µM*; TGFb inhibitor: -1%

What do the screens show for `CCCN(CCC)Cc1cc2ccccc2c2c1COC2`?
HT1080NT lethal: -4%; TDP1 cell noCPT: inconclusive; HT1080 IDH1KD tx: -9%; HepG2 tox: -33%; TDP1 cell CPT: inconclusive; TGFb inhibitor: 1%

What do the screens show for `CN1/C(=C\C(=O)c2cccnc2)C(C)(C)c2ccccc21`?
HT1080NT lethal: 22%; TDP1 cell noCPT: inconclusive; HT1080 IDH1KD tx: 21%; HepG2 tox: -9%; TDP1 cell CPT: -64%; TGFb inhibitor: -16%

Results for Cc1ccccc1Cn1c(SCc2ccc(C(=O)NC3CCCCC3)cc2)nc2ccncc21 ?
TDP1 cell noCPT: inconclusive; HepG2 tox: -20%; TDP1 cell CPT: 23µM*; TGFb inhibitor: inconclusive

How did COc1ccc(NC(=O)COc2cccc3c2OC(C)(C)C3)cc1OC do in these assays?
HT1080NT lethal: -11%; TDP1 cell noCPT: 13µM*; HT1080 IDH1KD tx: 0%; HepG2 tox: -11%; TDP1 cell CPT: 21µM*; TGFb inhibitor: -13%

Results for CC(C)C[C@H]1CN=C(Nc2ccccc2)N1CC1CCCC1 ?
HT1080NT lethal: -3%; TDP1 cell noCPT: 16µM*; HT1080 IDH1KD tx: 0%; HepG2 tox: 9%; TDP1 cell CPT: inconclusive; TGFb inhibitor: 12%

What do the screens show for `Cn1c(=O)c2c(nc(CN3CCC(Cc4ccccc4)CC3)n2CCN2CCOCC2)n(C)c1=O`?
HT1080NT lethal: 0%; TDP1 cell noCPT: -28%; HT1080 IDH1KD tx: 1%; HepG2 tox: -1%; TDP1 cell CPT: inconclusive; TGFb inhibitor: -5%

Results for COc1ccc(CN2CCOc3ccc(C(O)c4cccnc4)cc3C2)c(OC)c1OC (centres undefined) ?
TDP1 cell noCPT: -29%; TDP1 cell CPT: -9%[9.04 µM]

How did Cn1c2ccccc2c2cc(/C=N/NC(=O)c3cc(O)ccc3O)ccc21 do in these assays?
HT1080NT lethal: -25%; TDP1 cell noCPT: 15µM*; HT1080 IDH1KD tx: inconclusive; HepG2 tox: -9%; TDP1 cell CPT: 12µM*; TGFb inhibitor: 2%

What do the screens show for `COc1ccc(C2(CNC(=O)Cc3ccccc3)CCCC2)cc1OC`?
HT1080NT lethal: 1%; TDP1 cell noCPT: 13µM*; HT1080 IDH1KD tx: 2%[9.24 µM]; HepG2 tox: 6%; TDP1 cell CPT: inconclusive; TGFb inhibitor: 10%

Results for COc1ccc(Cl)cc1NC(=O)NCc1noc2ccccc12 ?
TDP1 cell noCPT: inconclusive; HepG2 tox: -17%; TDP1 cell CPT: inconclusive; TGFb inhibitor: -16%

How did Cc1cc(C)cc(N=Cc2[nH]c3ccc(Br)c(Cl)c3c2O)c1 do in these assays?
HT1080NT lethal: inconclusive; TDP1 cell noCPT: inconclusive; HT1080 IDH1KD tx: inconclusive; HepG2 tox: -41%; TDP1 cell CPT: 16µM*; TGFb inhibitor: 32%

Results for COc1ccc(NC(=O)CN(C)CC(=O)NCC(=O)Nc2ccc(F)cc2)cc1 ?
HT1080NT lethal: 7%; TDP1 cell noCPT: 4%; HT1080 IDH1KD tx: 2%; HepG2 tox: 0%; TDP1 cell CPT: 5%; TGFb inhibitor: 4%

Results for NC(=O)c1nnn(-c2nonc2N)c1-c1ccc([N+](=O)[O-])cc1 ?
HT1080NT lethal: 5%; TDP1 cell noCPT: inconclusive; HT1080 IDH1KD tx: -5%; HepG2 tox: 1%; TDP1 cell CPT: -4%; TGFb inhibitor: -7%

How did O=[N+]([O-])c1ccc2c(c1)-c1ccccc1C2=NO do in these assays?
HT1080NT lethal: 0%; TDP1 cell noCPT: 16µM*; HT1080 IDH1KD tx: 6%; HepG2 tox: -12%; TDP1 cell CPT: 18µM*; TGFb inhibitor: inconclusive

What do the screens show for `CC(C)c1ccc(NC2CCCN(C(=O)c3ccsc3)C2)cc1` (centres undefined)?
HT1080NT lethal: -6%; TDP1 cell noCPT: 18µM*; HT1080 IDH1KD tx: 2%; HepG2 tox: -26%; TDP1 cell CPT: 23µM*; TGFb inhibitor: -4%

Results for Cc1ccc(NC(=O)[C@H](NC(=O)[C@@H]2Cc3ccccc3CN2)c2ccccc2)c(C)c1 ?
HT1080NT lethal: -15%; TDP1 cell noCPT: -29%; HT1080 IDH1KD tx: -1%; HepG2 tox: 2%; TDP1 cell CPT: inconclusive; TGFb inhibitor: -14%

How did CSc1ncc(C(=O)N2CCN(c3cc(C)ccc3C)CC2)c(C)n1 do in these assays?
TDP1 cell noCPT: inconclusive; HepG2 tox: 6%; TDP1 cell CPT: 21µM*; TGFb inhibitor: -2%

How did O=C(Nc1cccc(-c2ccc(N3CCOCC3)nn2)c1)c1ccc(F)cc1F do in these assays?
HT1080NT lethal: 10%; TDP1 cell noCPT: -21%; HT1080 IDH1KD tx: 3%; HepG2 tox: -1%; TDP1 cell CPT: -6%; TGFb inhibitor: -7%

How did CC(C)CC1NC(=O)c2cc3ccccc3cc2-n2c1nc1ccc(F)cc1c2=O (centres undefined) do in these assays?
HT1080NT lethal: -8%; TDP1 cell noCPT: 23µM*; HT1080 IDH1KD tx: -2%; HepG2 tox: 7%; TDP1 cell CPT: 23µM*; TGFb inhibitor: 11%

How did O=C(CNc1ccc(Br)cc1)c1ccc(Br)s1 do in these assays?
HT1080NT lethal: -19%; TDP1 cell noCPT: -23%; HT1080 IDH1KD tx: -4%; HepG2 tox: -5%; TDP1 cell CPT: -25%; TGFb inhibitor: 0%

Results for CCOC(=O)/C(=N/Nc1ccc(C)cc1)S(=O)(=O)c1ccc(Cl)cc1 ?
HT1080NT lethal: inconclusive; TDP1 cell noCPT: inconclusive; HT1080 IDH1KD tx: inconclusive; HepG2 tox: 4%; TDP1 cell CPT: 16µM*; TGFb inhibitor: 0%

What do the screens show for `Cc1ccc(NC(=O)C2CCCN(c3nnc(-n4c(C)ccc4C)s3)C2)c(C)c1` (centres undefined)?
TDP1 cell noCPT: 16µM*; HepG2 tox: -31%; TDP1 cell CPT: inconclusive

How did Cc1nn(C)c(C)c1NC(=O)COc1ccc(Cl)cc1 do in these assays?
HT1080NT lethal: -8%; TDP1 cell noCPT: 2.6µM*; HT1080 IDH1KD tx: -30%; HepG2 tox: -13%; TDP1 cell CPT: 6.5µM*; TGFb inhibitor: inconclusive

How did COc1ccc(Nc2ncc(C(=O)N3CCN(c4ccc(F)cc4)CC3)c3ccccc23)cc1 do in these assays?
HT1080NT lethal: -15%; TDP1 cell noCPT: 5.2µM*; HT1080 IDH1KD tx: -10%; HepG2 tox: -27%; TDP1 cell CPT: 23µM*; TGFb inhibitor: inconclusive

Assay outcomes from PubChem BioAssay.
